These results are taken from PubChem BioAssay (NCI).

About 83,000 compounds went through this panel and 20% of them were active in at least one assay; those are over-represented in the sample as a whole.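 Treatment: one concentration, 48 hours, 96-well format. Scoring: percent growth, with anything below 10 considered active.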 A number with no mark means an inactive call. Activity calls are given as the source filed them.

What all share (test): NCI-60 one-dose screen, 48 h (100 = growth as untreated, 0 = no growth, -100 = all killed)
What all share (details): 10 µM

The subject of assay [1] is SK-MEL-2 melanoma.
Assay [2] has as its system EKVX NSCLC.
For assay [3], the system named is SN12C renal.
The test system of assay [4] is UO-31 renal.
Assay [5] concerns ACHN renal.
Assay [6] concerns CAKI-1 renal.
Assay [7] deals with A498 renal.
The test system of assay [8] is CCRF-CEM leukemia.
Assay [9] relates to MOLT-4 leukemia.
Assay [10] has as its system SR leukemia.
Assay [11] has as its system RPMI-8226 leukemia.
The test system of assay [12] is OVCAR-8 ovarian.
The test system of assay [13] is OVCAR-5 ovarian.
The test system of assay [14] is OVCAR-4 ovarian.
For assay [15], the system named is SK-OV-3 ovarian.
Assay [16] deals with IGROV1 ovarian.
For assay [17], the system named is OVCAR-3 ovarian.
Assay [18] deals with HS 578T breast.
Assay [19] has as its system NCI/ADR-RES ovarian.

As to `CS(=O)(=O)c1nccc(-c2c(-c3cccc(OCc4ccc(F)cc4)c3)nc3sccn23)n1`, the growth in assay [1] was 96%; in [2], 97.2%; in [3] it was 77.7%; in assay [4], -24.1% (active); in [5], 94.9%; in assay [6] it was 34.4%. The growth was 77.3% in assay [7]; 50% in assay [8]; 24.2% in assay [9]; 38.6% in [10]; 71.7% in [11]; 86.3% in assay [12]. In addition, the growth is 102% in assay [13]; 65.1% in assay [14]; 60.7% in assay [15]; 49.7% in assay [16]; 88.3% in assay [17]; 73.4% in assay [18]. Moreover, the growth in [19] is 89.4%.

For the molecule `COc1cc2cc(Oc3ccc(NC(=O)Nc4ccc(Cl)c(Cl)c4)cc3)c(C)nc2cc1OC`, the growth in [1] was -7.82% (active); in [2] it was 21%; in assay [3], 22.1%; in assay [4] it was 3.69% (active); in assay [5] it was 16.4%; in assay [6] it was 21.7%. The growth in [7] was 35.8%; in [8], 13.3%; in [9] it was 3.69% (active); in assay [10] it was 18%; in [11] it was 4.2% (active); in [12], 15%. The growth in assay [13] is 53%; in assay [14] it was 31.9%; in assay [15] it was 28.6%; in assay [16] it was 18.6%; in assay [17], -10% (active); in assay [18], 45.1%. In addition, the growth in assay [19] is 17.1%.

Consider `COc1cc2c(Nc3ccc(S(N)(=O)=O)cc3)ncnc2c(OC)c1OC`, for which the growth in assay [1] was 92.4%; in assay [2], 100%; in assay [3], 93.5%; in assay [4], 67.3%; in [5], 99.4%; in assay [6], 92%. Besides, the growth in [7] was 103%; in assay [8] it was 92.5%; in [9] it was 97.3%; in assay [10] it was 99.9%; in assay [11], 99.1%; in assay [12], 106%. Moreover, the growth in assay [13] was 105%; in assay [14], 102%; in [15], 75.5%; in [16], 96.1%; in assay [17], 90.4%; in [18] it was 96%. For the same molecule, the growth in [19] was 96.5%.
